From ChEMBL document CHEMBL4513216, “Probing the Open Global Health Chemical Diversity Library for Multistage-Active Starting Points for Next-Generation Antimalarials” (ACS Infect Dis, 2020)
The whole screen tested about 69,000 compounds, of which about 8,600 (12%) showed an effect of 50% or more. What follows is part of a selection rich in strong results, with near analogues and random picks from the rest.

system: Plasmodium berghei; test: Screen against P. berghei liver stage (PbLuc), transformed with Luciferase, at 10uM; type: functional, HepG2; settings: tested at 10 uM

SMILES	INHIBITION
Cc1noc(CCCC(=O)NC(C)c2ccccn2)n1 (configuration not stated)	13.9%
CCn1cc(CN2CCCN(C(=O)CCn3cc(C)cn3)CC2)cn1	52.5%
CCC(=O)N1CCC2(CC1)CN(C(C)=O)c1ccc(C)cc12	-47.5%
CN(C)c1ccc(CN2CCN(c3ccc(C#N)cc3)C(=O)C2)cn1	18.9%
Cc1ccc(-c2nc(CNCC3CN(C)CCO3)cs2)o1 (configuration not stated)	41.4%
O=C1NCc2ccccc2CC12CCCN(Cc1ccsc1)C2 (configuration not stated)	14.3%
CN1CCC2(CCCN(S(=O)(=O)c3ccc(-c4cnco4)s3)C2)C1 (configuration not stated)	37.3%
CNc1ncc(C(=O)N2CCOC(C(=O)Nc3ccccc3)C2)cn1 (configuration not stated)	-8.58%
Cc1nc(N(C)C)nc2c1COCC21CCN(C(=O)NCC(C)C)C1 (configuration not stated)	-43.8%
Cc1nc(N2CCN(C)CC2)ncc1C(=O)N1CC[C@](C)(O)[C@H](C)C1	-10.2%
COc1ccc(N2CCN(C(=O)OC(C)(C)C)C(C(=O)O)C2)cc1 (configuration not stated)	2.55%
CNC(=O)c1csc(-c2cccnc2)n1	-17.2%
COc1ccc(CNC(=O)NCc2nc(C)c(C)s2)cn1	48.5%
CC(=O)N1CC2(CCN(C(=O)N(C)C)CC2)c2cc(C)ccc21	37.8%
CC(C)SCC(=O)N1CCc2c(nc(N(C)C)nc2N(C)C)C1	61.1%
Cn1ccnc1C(=O)N1CCC2(CCN2c2ncccn2)C1 (configuration not stated)	71.3%
CC(C)S(=O)(=O)N1C[C@@H](O)[C@H](N(C)Cc2ccc(F)cc2)C1	30.75%
Cc1cc(N2CCN(C(=O)Cc3ccc4c(c3)OCO4)CC2)cc(C)n1	52.2%
O=C(Cc1ccccn1)N1CCN2C[C@H](OCCN3CCCC3)C[C@H]2C1	68.4%
Cc1noc(C)c1CN1C(=O)[C@@H]2CC[C@H]1CN(Cc1ccc(Cl)cc1)C2	-48.1%
COCCO[C@@H]1CCN(C(=O)c2ccc(C)o2)[C@@H]1Cc1cnn(C)c1	21.6%
CC(C)N(C)Cc1cnc2n1CCN(C(=O)Cc1cccs1)C2C (configuration not stated)	-18.5%
CN1CCCc2cc(CNC(=O)c3cccnc3O)ccc21	-18.8%

SMILES	INHIBITION
CNC1CCCN(Cc2noc(C3CC3)n2)C1 (configuration not stated)	-17.4%
COc1ccc(C)cc1CN1CCC(c2cc3ncccc3cn2)CC1	87.9%
CCC1=NN2C(=N)C(=Cc3cccn3-c3ccc(Cl)cc3)C(=O)N=C2S1	76.7%
CN(C)S(=O)(=O)N1C[C@@H](Oc2ccccn2)[C@H]2OCCC[C@H]21	-4.74%
COc1cccc(CC(=O)N2CC[C@@H]3[C@H](CC2)N(C)CCS3(=O)=O)c1	45.4%
c1cnnc(N2CCCC2CNCc2nc(-c3cccs3)no2)c1 (configuration not stated)	31.9%
O=C(NC1CC1)c1cc2c(nc1O)CC(c1cccs1)CC2=O (configuration not stated)	75.2%
O=C(NCc1cccs1)C1CNCC12CCOCC2 (configuration not stated)	-30.1%
Cc1cccc(CO[C@@H]2CC[C@H]3[C@H]2OCCN3Cc2ccoc2)n1	67.5%
O=C(NC1CCN(c2ncccc2F)C1)c1cccc(-n2ccnn2)c1 (configuration not stated)	-20.8%
CC(CNCc1ccc2c(c1)n(C)c(=O)n2C)Oc1ccccn1 (configuration not stated)	-8.51%
CCO[C@@H]1CCN(C(=O)c2ccc[nH]2)[C@@H]1Cc1cnn(C)c1	29%
Cc1nc(O)ccc1C(=O)N1CCCC1c1nc(-c2ccccc2)n[nH]1 (configuration not stated)	69.8%
Cn1cc(C(=O)N[C@@H]2CN(CC3CCOCC3)[C@@H]3CCCO[C@@H]32)cn1	-14.4%
Cc1ncc2c(n1)C1(CCN(C(=O)C(C)C)CC1)OCC2	3.89%
O=C(COc1cccc2c1CCC2=O)NCC(F)(F)F	20%
COc1ccc(-c2n[nH]c(C)c2CC(=O)NCC2CCCO2)cc1 (configuration not stated)	39.7%
c1ccc(Cc2nnc(CN3CCCCC3Cn3cncn3)o2)cc1 (configuration not stated)	24%
CN(C)c1ncccc1CNc1cc(N2CCCC2CO)ncn1 (configuration not stated)	26.4%
Cc1cc(C(N)=O)ccc1NC(=O)c1nc(N2CCCCC2)ncc1Cl	49.3%
Cn1c(C2CC2)nc2c1CCN(Cc1nc(Cc3ccccc3)no1)C2	34.7%
COCC1CC2(CCN(Cc3cccc(C#N)c3)CC2)CN1C(C)C (configuration not stated)	-11.2%
O=C(c1cccc(-c2ncc[nH]2)c1)N1CCC(N2CCCC(O)C2)CC1 (configuration not stated)	57.2%

SMILES	INHIBITION
O=C(N[C@@H]1CN(C2CCCC2)C[C@@H]2CCCO[C@@H]21)c1cnccn1	-45.5%
COCc1noc(CN2C(=O)OC[C@@H]2C(C)C)n1	14.6%
c1ccc(CN2CCC(NCCc3ccc4c(c3)CCO4)CC2)nc1	25.7%
Cc1ccc(CC(=O)N2CCCC(c3n[nH]c4nccnc34)C2)cc1 (configuration not stated)	44.8%
O=C(c1cccc(-n2cccn2)c1)N1CCCOC(Cn2cccn2)C1 (configuration not stated)	0.891%
Cc1cccc(CNc2n[nH]c(C)n2)c1	33.1%
Cc1cc(C)n(CCC(=O)N2CCCC(n3cncn3)C2)n1 (configuration not stated)	64.7%
COCCN1C(=O)CCC12CCN(C(=O)CC1CC1)CC2	21.6%
Cn1cc(NC(=O)NC2CCCN(c3ccccc3Cl)C2=O)cn1 (configuration not stated)	24.8%
Cc1cnc(N2CCC[C@@H]3CN(CC(=O)N(C)C)C[C@@H]32)nc1	52.3%
CC(C)OCCCNC(=O)c1c(-n2cnnn2)sc2c1CCCC2	20.1%
CCN(CC)c1ccc(NC(=O)NCC2CCOC2)cn1 (configuration not stated)	-45.3%
O=C(NCC1CCCCO1)c1cc(Cn2cnc3ccccc32)[nH]n1 (configuration not stated)	31.4%
O=c1[nH][nH]c2cn(-c3ccc(F)cc3)c(=O)n12	26.6%
O=C(NC1CC1)N1CCc2ncnc(-c3ccncc3)c2CC1	-17%
Cc1sc2nc(C(F)(F)F)nc(N3CCN(C)CC3)c2c1C	65.8%
N#Cc1ccccc1N1CCN(C(=O)NCC(=O)N2CCCC2)CC1	-9.1%
Cn1nc(C2CCCNC2)c2c(C(=O)NC3CC3)cc(C3CC3)nc21 (configuration not stated)	52.4%
CN(Cc1ccco1)C(=O)NC(Cn1ccnc1)C(C)(C)C (configuration not stated)	-27.8%
CCOC(=O)[C@@H]1CN2CCNC[C@@H]2[C@H]1c1ccccc1	46.4%
Fc1ccc(Br)c(NCc2nnsc2Cl)c1	43.1%
